CYP2C19 activ = human CYP2C19 activators, primary screen, biochemical, luminescence; Cytochrome P450 2C19 (Homo sapiens), P33261; recombinant CYP2C19, luciferin-H EGE luminescence; hits give high values; 0 = fully inhibited enzyme, 1 = untreated enzyme; activation factor at 5 µM; 96,000 tested, under 10 active; AID 1025, 2008;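 active means activation factor of at least 2 at 5 µM in the primary screen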
CYP2C19 inhib = blockers of cytochrome P450 2C19 activity – biochemical, luminescence, ADME assay, primary screen; 96,000 tested, 21% active; AID 778, 2007; inhibition, % at 5 µM; CYP2C19 Supersomes, luciferin-H EGE luminescence, 30 min;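 active means CYP2C19 inhibition above a set limit at 5 µM in the primary screen, cut at about 50% in these data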
DAT uptake mod = changed hDAT dopamine uptake under cocaine IC80, either direction, primary screen, cocaine antagonist project, cell-based, LLC-PK1 hDAT, [14C]-dopamine uptake, MLSMR | Sodium-dependent dopamine transporter (Homo sapiens), Q01959 | LLC-PK1 hDAT cells, [14C]-dopamine uptake with cocaine IC80; actives deviate in either direction | B-score at 10 µM | 110,000 tested, 1.3% active | AID 449768, 2010;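 active means Z score or B-score, a plate-position-corrected score, falls beyond the plate's 99.7% confidence bounds, in either direction; inactive means both scores lie inside the 99.7% bounds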
D1 allo mod = D1 CRE-luciferase signal change, two-sided – cell-based, HEK293 D1, dopamine EC30, D1 allosteric modulator project, primary screen. AID 641, 2007. B-score at 10 µM. D(1A) dopamine receptor (Homo sapiens), P21728. 58,000 tested, 5.9% active. dopamine EC30 potentiation; actives deviate in either direction;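 active means luminescence count or its row- and column-corrected plate score outside the 99.7% band of the plate's sample wells, on either side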
Target sequence (P21728 whole entry, looked up): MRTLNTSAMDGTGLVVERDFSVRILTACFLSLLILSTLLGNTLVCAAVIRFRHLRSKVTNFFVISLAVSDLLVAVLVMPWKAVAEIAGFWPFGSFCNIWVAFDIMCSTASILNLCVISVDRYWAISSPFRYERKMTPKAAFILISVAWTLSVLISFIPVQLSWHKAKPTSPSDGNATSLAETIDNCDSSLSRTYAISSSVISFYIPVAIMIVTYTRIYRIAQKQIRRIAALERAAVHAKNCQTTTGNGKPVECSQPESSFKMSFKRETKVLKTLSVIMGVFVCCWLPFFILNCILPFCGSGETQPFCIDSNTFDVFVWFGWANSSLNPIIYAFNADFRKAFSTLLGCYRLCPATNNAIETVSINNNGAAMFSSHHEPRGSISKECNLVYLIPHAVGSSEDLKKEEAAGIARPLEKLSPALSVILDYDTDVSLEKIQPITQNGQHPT
CYP2C9 inhib = blockers of cytochrome P450 2C9 activity – biochemical, luminescence, ADME assay, primary screen. 96,000 tested, 20% active. CYP2C9 Supersomes, luciferin-H conversion. inhibition, % at 5 µM. AID 777, 2007. P11712;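 active means blocking of liver enzyme CYP2C9 beyond about 50% at 5 µM, limit read from the data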
CYP2C9 activ = human CYP2C9 activators, primary screen, biochemical, luminescence; 96,000 tested, 1.4% active; activation factor at 5 µM; AID 1024, 2008; Cytochrome P450 2C9 (Homo sapiens), P11712; recombinant CYP2C9, luciferin-H conversion; hits give high values; factor 1 = untreated enzyme, 0 = blocked;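 active means activation factor of 2 or more for CYP2C9 at a 5 µM dose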
Large screens that a line does not name were inactive. Shown are actives, neighbours in structure and some others; about 28% of the full set was active somewhere.

CCCC(=O)OCC[N+](C)(C)C	none (no result: CYP2C19 activ, CYP2C19 inhib, CYP2C9 inhib, CYP2C9 activ)
O=c1[nH]c(=O)n(C2CCCCC2)c(O)c1C1NCCc2ccccc21 (stereo not drawn)	none
COc1cc(/C=C2\C(=O)NC(=O)N(c3ccccc3)C2=O)cc(OC)c1O	none (no result: D1 allo mod)
CCOC(=O)c1c(/N=C/c2c(O)n(-c3ccc(F)cc3)c(=S)[nH]c2=O)sc2c1CCCC2	none (no result: DAT uptake mod, D1 allo mod)
CC(C)CCn1c(N)c(C(=O)NCc2cccs2)c2nc3ccccc3nc21	none (no result: D1 allo mod)
CCOP(=S)(OCC)SCC(=O)NC(C(=O)O)C(C)C (stereo not drawn)	CYP2C9 inhib 92 (no result: D1 allo mod)
COc1ccc2c(c1)CC1(CN2C)C(=O)NC(=O)N(c2ccc(C)cc2)C1=O (stereo not drawn)	CYP2C9 inhib 62
CC1=C(C/C(C)=C/c2ccccc2)/C(=C/CO)[C@H](O)[C@](C)(O)C12CC2	none (no result: CYP2C19 activ, CYP2C19 inhib, D1 allo mod, CYP2C9 inhib, CYP2C9 activ)
C=Cn1ccnc1P(=S)(c1ccn(C)c1)c1nccn1C=C	none
O=C1C(c2ccccc2)=C(N2CC2)c2ccccc21	none (no result: D1 allo mod)
Oc1ccc2c3c1O[C@H]1c4[nH]c5ccccc5c4C[C@@]4(O)C(C2)N(CC2CC2)CC[C@]314	none (no result: CYP2C19 activ, CYP2C19 inhib, D1 allo mod, CYP2C9 inhib, CYP2C9 activ)
O=C1C(=O)c2ccccc2-c2ccccc21	CYP2C19 inhib 98.1, CYP2C9 inhib 93.3 (no result: D1 allo mod)
O=C1CC(N2CC=C(c3ccccc3)CC2)C(=O)N1c1ccc(F)cc1 (stereo not drawn)	CYP2C9 inhib 62 (no result: D1 allo mod)
O=C1NC(=O)C(CCc2ccccn2)(Cc2ccc3c(c2)OCO3)C(=O)N1CCc1ccccc1 (stereo not drawn)	CYP2C19 inhib 55.1 (no result: D1 allo mod)
CCCCCCn1c(O)c(C=NC2CCCCC2N)c(=O)[nH]c1=O (stereo not drawn)	CYP2C9 inhib 52.0
Clc1ccccc1Nc1ncnc(-n2cccc2)n1	none (no result: D1 allo mod)
CCC(C(=O)N1CCC2(CC1)OCCO2)c1ccccc1 (stereo not drawn)	none (no result: CYP2C19 activ, CYP2C19 inhib, CYP2C9 inhib, CYP2C9 activ)
O=P(OCC(F)(F)C(F)F)(N1CCCCC1)N1CCCCC1	none
Cc1ccccc1Cc1c(C)nc2nc(SCC(=O)N3CCC4(CC3)OCCO4)nn2c1C	CYP2C9 inhib 89.3 (no result: D1 allo mod)
CCOC(=O)C(O)(c1cn(C)c2ccccc12)C(F)(F)F (stereo not drawn)	CYP2C9 activ 2.6
Cc1oc2ccc(OC(=O)N(C)C)cc2c1C(=O)OC(C)C	CYP2C19 inhib 77.6, CYP2C9 inhib 64.7
Cc1ccc2nc(-c3ccncc3)cc(C(=O)N3CCC4(CC3)OCCO4)c2c1	CYP2C9 inhib 50.8
Cc1cc(C)c(C(=O)CN2CCOCC2)c(C)c1	none
COc1ccc(S(=O)(=O)NC(CC(=O)N2CCC3(CC2)OCCO3)C(C)C)cc1 (stereo not drawn)	none (no result: D1 allo mod)
NC1CCCCC1N=Cc1c(O)n(Cc2ccc(F)cc2)c(=O)[nH]c1=O (stereo not drawn)	CYP2C9 inhib 76.1
c1cc2n(c1)-c1c(ccc3c1OCO3)CNC2c1ccc2c(c1)OCO2 (stereo not drawn)	CYP2C19 inhib 98.7, CYP2C9 inhib 76.8
CCOC(=O)C(O)(c1ccc(NC(=O)NC2CCCCC2)cc1)C(F)(F)F (stereo not drawn)	CYP2C19 inhib 80.4, CYP2C9 inhib 59.4 (no result: D1 allo mod)
O=C(Cn1cc(C(=O)c2ccccc2)c2ccccc21)NCc1ccco1	CYP2C19 inhib 82, CYP2C9 inhib 82
COc1ccc(Oc2cc(NC(=O)c3nn(C)cc3[N+](=O)[O-])cc([N+](=O)[O-])c2)cc1	CYP2C19 inhib 66, CYP2C9 inhib 91 (no result: D1 allo mod)
C=Cn1ccnc1P(=S)(c1nccn1C=C)C1CCCCC1	CYP2C19 inhib 70.3
Cc1cc(NC(=O)COC(=O)c2c(C)nn(Cc3ccccc3)c2C)no1	CYP2C9 inhib 65 (no result: D1 allo mod)
CCC1(c2ccccc2)C(=O)N(COC)C(=O)N(COC)C1=O	CYP2C19 inhib 79
C[C@]12N[C@H](Cc3ccccc31)c1ccccc12	none (no result: CYP2C19 activ, CYP2C19 inhib, D1 allo mod, CYP2C9 inhib, CYP2C9 activ)
O=c1[nH]c(=O)n(CCc2ccc(F)cc2)c(O)c1C=NCCCn1ccnc1	CYP2C9 inhib 68.1
COc1ccc2c(c1)CC1(CN2C)C(=O)NC(=O)N(c2ccc(F)cc2)C1=O (stereo not drawn)	CYP2C9 inhib 71
CCCCN1C(=O)NC(=O)C2(Cc3c(nc4c(C)cccn4c3=O)N3CCc4ccccc4C32)C1=O (stereo not drawn)	CYP2C19 inhib 77, CYP2C9 inhib 89 (no result: DAT uptake mod)
CCCC(C)C(=O)NC1CCSC1=O (stereo not drawn)	none
Cc1ccc(Cc2c(C)nc3nc(SCC(=O)N4CCC5(CC4)OCCO5)nn3c2C)cc1	CYP2C19 inhib 51.9, CYP2C9 inhib 64.8 (no result: D1 allo mod)
OCc1cnc[nH]1	none (no result: CYP2C19 activ, CYP2C19 inhib, D1 allo mod, CYP2C9 inhib, CYP2C9 activ)
CC(=NCCCN1CCCCC1)c1c(O)n(Cc2ccccc2)c(=O)[nH]c1=O	CYP2C9 inhib 58.9 (no result: DAT uptake mod)
Cc1nn(Cc2ccccc2)c(C)c1C(=O)OCC(=O)NCc1ccco1	CYP2C19 inhib 60, CYP2C9 inhib 70 (no result: D1 allo mod)
Nc1c(C(=O)OCC2CCCO2)c2nc3ccccc3nc2n1Cc1cccs1 (stereo not drawn)	CYP2C9 inhib 57.4
COC(=O)c1cc(C(O)(C(=O)OC)C(F)(F)F)c(/N=C/N(C)C)s1 (stereo not drawn)	CYP2C19 inhib 83, CYP2C9 inhib 73
CCCCN1C(=O)NC(=O)/C(=C/c2cnc(SC)nc2)C1=O	none (no result: D1 allo mod)
Cc1cccc(N2C(=O)NC(=O)C3(Cc4cc(C)ccc4N(C)C3)C2=O)c1 (stereo not drawn)	CYP2C9 inhib 63
COc1ccc(S(=O)(=O)NC(CC(=O)N2CCC3(CC2)OCCO3)c2ccco2)cc1 (stereo not drawn)	CYP2C19 inhib 76, CYP2C9 inhib 51
c1ccc2c(CCNC3=NCCC3)c[nH]c2c1	D1 allo mod -2.7
Cc1ccc(N2C(=O)NC(=O)/C(=C/c3ccc(OC(=O)c4cccs4)cc3)C2=O)cc1	CYP2C19 inhib 54 (no result: D1 allo mod)
O=C(Cn1nc(Cc2cccnc2)c2ccccc2c1=O)N1CCC2(CC1)OCCO2	CYP2C9 inhib 80.2 (no result: D1 allo mod)
COC(=O)C1=C(c2cc3ccccc3o2)C[C@@H]2CC[C@H]1N2C(=O)NCCCOC(C)C	none (no result: CYP2C19 activ, CYP2C19 inhib, D1 allo mod, CYP2C9 inhib, CYP2C9 activ)
Cc1nc2cc(-c3ccccc3)nn2c(C)c1CCC(=O)N1CCC2(CC1)OCCO2	none
O=C(c1ccccc1)c1cn(CC(=O)N2CCCc3ccccc32)c2ccccc12	CYP2C9 inhib 74 (no result: D1 allo mod)
CN1CSC(=S)N(C)C1	none
CCOC(=O)c1c(C)n(Cc2ccco2)c2c1cc(O)c1ccccc12	CYP2C9 inhib 82.1 (no result: D1 allo mod)
N#Cc1ccccc1Cn1cc(C(=O)c2cccs2)c2ccccc21	CYP2C19 inhib 54.4, CYP2C9 inhib 88.7

From PubChem BioAssay
